Assay [1] in a line: NCI Yeast Anticancer Drug Screen. Data for the rad50 strain (AID 155).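 Also: 0% = growth of vehicle-only cultures of the same strain.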 Conditions: S. cerevisiae rad50 strain growth inhibition, hits give high values. In outline:
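Cells are treated with compound, grown, and their growth is then scored against vehicle-only cultures of the same repair-deficient yeast strain.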

Assay [2] in a line: NCI Yeast Anticancer Drug Screen. Data for the mec2-1 strain (AID 157). Conditions: S. cerevisiae mec2-1 strain, hits give high values. Put shortly:
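Readout is yeast growth inhibition, normalised to vehicle-treated controls, in the mec2-1 strain exposed to compound.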

The nature of assay [3]: NCI Yeast Anticancer Drug Screen. Data for the sgs1 mgt1 strain (AID 161).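 Also: 0% = growth of cultures given vehicle only.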 The note with it: S. cerevisiae sgs1 mgt1 strain, hits give high values. In outline: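 Yeast cells carrying a defined DNA-repair defect were exposed to test compounds. Growth inhibition was measured relative to vehicle-treated controls.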
Assay [4] in a line: NCI Yeast Anticancer Drug Screen. Data for the cln2 rad14 strain (AID 165).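 Also: 0% = growth equal to vehicle treated cultures.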 The note with it: S. cerevisiae cln2 rad14 strain, hits give high values. In outline: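 Relative to vehicle controls, growth inhibition of compound-treated cln2 rad14 yeast was recorded.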
Assay [5] is described as follows: NCI Yeast Anticancer Drug Screen. Data for the bub3 strain (AID 167). Conditions: S. cerevisiae bub3 mutant strain, hits give high values. In outline: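 Part of a panel of yeast mutants defective in DNA damage repair or cell cycle regulation. Each strain is grown with compound, and inhibition is calculated relative to solvent-treated cultures.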
A short description of assay [6]: NCI Yeast Anticancer Drug Screen. Data for the mlh1 rad18 strain (AID 175). Conditions: S. cerevisiae mlh1 rad18 strain growth inhibition, hits give high values. Put shortly: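 Test agents were incubated with a yeast strain of defined genotype (DNA damage repair defect). Inhibition of growth was derived by comparison with vehicle-exposed cultures.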
The mark [7] stands for this setting: at 5.0 µM (retest, dose inferred, filed as 0.5).
Where [8] appears, read: at 50.0 µM (retest, dose inferred, filed as 5.0).

This is part of a sample that, as a whole, favours compounds with a hit. Of some 79,000 tested, about 15% had one in any assay. Values without a mark were called inactive. Calls of active or inactive are those of the source. Rule as the data show it: active = growth inhibition above about 70%; inactive = the rest.

Take `Fc1ccc2nncc(SCc3ccccc3)c2c1`: the growth inhibition is 1% in assay [1] (setting [7]); 97% (active) in assay [1] (setting [8]); 97.9% (active) in assay [1] (at 50.0 µM); 10% in assay [2] (setting [7]); 99% (active) in assay [2] (setting [8]); 97.2% (active) in assay [2] (at 50.0 µM). Besides, the growth inhibition in assay [3] (setting [7]) is 11%; in assay [3] (setting [8]) it was 98% (active); in assay [3] (at 50.0 µM) it was 93.2% (active); in assay [4] (setting [7]), 3%; in assay [4] (setting [8]), 95% (active); in assay [4] (at 50.0 µM), 91.5% (active). The growth inhibition in assay [5] (setting [7]) was 2%; in assay [5] (setting [8]), 97% (active); in assay [5] (at 50.0 µM), 97% (active); in assay [6] (setting [7]) it was -2%; in assay [6] (setting [8]) it was 98% (active); in assay [6] (at 50.0 µM), 95.5% (active).
Regarding `Cc1ccc(/C=C/C(=O)/C=C/c2ccc(C)o2)o1`, the growth inhibition was 50% in assay [1] (setting [7]); 97% (active) in assay [1] (setting [8]); 65.8% in assay [1] (at 50.0 µM); 45% in assay [2] (setting [7]); 99% (active) in assay [2] (setting [8]); 71.3% (active) in assay [2] (at 50.0 µM). The growth inhibition in assay [3] (setting [7]) was 49%; in assay [3] (setting [8]), 97% (active); in assay [3] (at 50.0 µM), 75% (active); in assay [4] (setting [7]), 42%; in assay [4] (setting [8]), 81% (active); in assay [4] (at 50.0 µM), 39%. Further, the growth inhibition in assay [5] (setting [7]) was 47%; in assay [5] (setting [8]), 68%; in assay [5] (at 50.0 µM) it was 75% (active); in assay [6] (setting [7]), 62%; in assay [6] (setting [8]), 98% (active); in assay [6] (at 50.0 µM), 92.4% (active).
Take `CCOC(=O)C(=N\Nc1ccccc1C)/C(C)=N\NC(N)=S`: the growth inhibition was -9% in assay [1] (setting [7]); 37% in assay [1] (setting [8]); 73.5% (active) in assay [1] (at 50.0 µM); 7% in assay [2] (setting [7]); 55% in assay [2] (setting [8]); 48.5% in assay [2] (at 50.0 µM). The growth inhibition in assay [3] (setting [7]) is 15%; in assay [3] (setting [8]) it was 71% (active); in assay [3] (at 50.0 µM), 75.2% (active); in assay [4] (setting [7]) it was -13%; in assay [4] (setting [8]), 20%; in assay [4] (at 50.0 µM) it was 81.1% (active). For the same compound, the growth inhibition in assay [5] (setting [7]) was 5%; in assay [5] (setting [8]) it was 30%; in assay [5] (at 50.0 µM) it was 73.6% (active); in assay [6] (setting [7]), 18%; in assay [6] (setting [8]) it was 68%; in assay [6] (at 50.0 µM) it was 80.3% (active).
With `C(=C\[n+]1ccc2ccccc2c1)/c1ccccc1`, the growth inhibition was -3% in assay [1] (setting [7]); 35% in assay [1] (setting [8]); 80% (active) in assay [1] (at 50.0 µM); -2% in assay [2] (setting [7]); 12% in assay [2] (setting [8]); 26.9% in assay [2] (at 50.0 µM). Further, the growth inhibition in assay [3] (setting [7]) is -4%; in assay [3] (setting [8]), 38%; in assay [3] (at 50.0 µM), 68.7%; in assay [4] (setting [7]), -3%; in assay [4] (setting [8]), -3%; in assay [4] (at 50.0 µM), 42.5%. The growth inhibition is -5% in assay [5] (setting [7]); 27% in assay [5] (setting [8]); 8% in assay [5] (at 50.0 µM); 10% in assay [6] (setting [7]); 10% in assay [6] (setting [8]); 74.9% (active) in assay [6] (at 50.0 µM).
For the compound `OC(Cn1cncn1)(Cn1cncn1)c1ccc(Cl)cc1Cl`, the growth inhibition is 66% in assay [1] (setting [7]); 65% in assay [1] (setting [8]); 62.6% in assay [1] (at 50.0 µM); 62% in assay [2] (setting [7]); 59% in assay [2] (setting [8]); 54.5% in assay [2] (at 50.0 µM). Moreover, the growth inhibition was 38% in assay [3] (setting [7]); 65% in assay [3] (setting [8]); 63.2% in assay [3] (at 50.0 µM); 71% (active) in assay [4] (setting [7]); 77% (active) in assay [4] (setting [8]); 60.8% in assay [4] (at 50.0 µM). Further, the growth inhibition in assay [5] (setting [7]) was 65%; in assay [5] (setting [8]), 74% (active); in assay [5] (at 50.0 µM) it was 56.7%; in assay [6] (setting [7]) it was 75% (active); in assay [6] (setting [8]), 81% (active); in assay [6] (at 50.0 µM), 48.2%.
For the compound `CCc1cc(/C=C\c2ccnc3ccccc23)ccc1N(C)C`, the growth inhibition in assay [1] (setting [7]) was -1%; in assay [1] (setting [8]) it was 99% (active); in assay [1] (at 50.0 µM), 98.2% (active); in assay [2] (setting [7]), -17%; in assay [2] (setting [8]), 91% (active); in assay [2] (at 50.0 µM) it was 98.4% (active). Also, the growth inhibition in assay [3] (setting [7]) is -1%; in assay [3] (setting [8]) it was 95% (active); in assay [3] (at 50.0 µM), 98.3% (active); in assay [4] (setting [7]), -12%; in assay [4] (setting [8]) it was 81% (active); in assay [4] (at 50.0 µM), 93.5% (active). The growth inhibition is -6% in assay [5] (setting [7]); 93% (active) in assay [5] (setting [8]); 98.1% (active) in assay [5] (at 50.0 µM); -8% in assay [6] (setting [7]); 97% (active) in assay [6] (setting [8]); 98% (active) in assay [6] (at 50.0 µM).
As to `C/C(CCn1[nH]c(=O)ccc1=O)=N\Nc1ccc([N+](=O)[O-])cc1[N+](=O)[O-]`, the growth inhibition in assay [1] (setting [7]) is 44%; in assay [1] (setting [8]), 97% (active); in assay [1] (at 50.0 µM) it was 67.3%; in assay [2] (setting [7]) it was 20%; in assay [2] (setting [8]) it was 98% (active); in assay [2] (at 50.0 µM), -0.6%. For the same compound, the growth inhibition in assay [3] (setting [7]) is 27%; in assay [3] (setting [8]) it was 98% (active); in assay [3] (at 50.0 µM) it was 19.6%; in assay [4] (setting [7]) it was 23%; in assay [4] (setting [8]) it was 81% (active); in assay [4] (at 50.0 µM), 24.4%. Moreover, the growth inhibition in assay [5] (setting [7]) was 32%; in assay [5] (setting [8]), 98% (active); in assay [5] (at 50.0 µM) it was 25.9%; in assay [6] (setting [7]), 45%; in assay [6] (setting [8]), 98% (active); in assay [6] (at 50.0 µM) it was 73.2% (active).
In the case of `Clc1ccc(OCC(Cn2ccnc2)c2ccc(Cl)cc2)cc1` (stereo not given), the growth inhibition in assay [1] (setting [7]) was 74% (active); in assay [1] (setting [8]) it was 91% (active); in assay [1] (at 50.0 µM) it was 99.8% (active); in assay [2] (setting [7]), 55%; in assay [2] (setting [8]), 80% (active); in assay [2] (at 50.0 µM) it was 99.9% (active). Besides, the growth inhibition is 70% (active) in assay [3] (setting [7]); 97% (active) in assay [3] (setting [8]); 99.8% (active) in assay [3] (at 50.0 µM); 60% in assay [4] (setting [7]); 89% (active) in assay [4] (setting [8]); 99.5% (active) in assay [4] (at 50.0 µM). The growth inhibition in assay [5] (setting [7]) is 73% (active); in assay [5] (setting [8]), 98% (active); in assay [5] (at 50.0 µM), 99.8% (active); in assay [6] (setting [7]) it was 64%; in assay [6] (setting [8]), 97% (active); in assay [6] (at 50.0 µM), 99.2% (active).
For the compound `COc1ccc(C2C3CCCC(C3=O)C(c3ccc(OC)cc3)N2N=O)cc1` (stereo not given), the growth inhibition in assay [1] (setting [7]) was 0%; in assay [1] (setting [8]), 68%; in assay [1] (at 50.0 µM), 84% (active); in assay [2] (setting [7]), 11%; in assay [2] (setting [8]), 64%; in assay [2] (at 50.0 µM), 86.9% (active). The growth inhibition in assay [3] (setting [7]) was -4%; in assay [3] (setting [8]) it was 77% (active); in assay [3] (at 50.0 µM), 59.5%; in assay [4] (setting [7]), -6%; in assay [4] (setting [8]), 71% (active); in assay [4] (at 50.0 µM), 88.8% (active). For the same compound, the growth inhibition in assay [5] (setting [7]) was -2%; in assay [5] (setting [8]) it was 72% (active); in assay [5] (at 50.0 µM), 85.2% (active); in assay [6] (setting [7]), -3%; in assay [6] (setting [8]), 77% (active); in assay [6] (at 50.0 µM), 96.5% (active).
On to `CC(C)CCOC(=O)c1ccc(O)cc1.[Zn+2]`, for which the growth inhibition in assay [1] (setting [7]) is 5%; in assay [1] (setting [8]), 36%; in assay [1] (at 50.0 µM), 76.1% (active); in assay [2] (setting [7]) it was -1%; in assay [2] (setting [8]), 32%; in assay [2] (at 50.0 µM), 65.6%. Further, the growth inhibition was 3% in assay [3] (setting [7]); 29% in assay [3] (setting [8]); 76.8% (active) in assay [3] (at 50.0 µM); 2% in assay [4] (setting [7]); 17% in assay [4] (setting [8]); 37% in assay [4] (at 50.0 µM). For the same compound, the growth inhibition was 53% in assay [5] (setting [7]); 86% (active) in assay [5] (setting [8]); 88.5% (active) in assay [5] (at 50.0 µM); 3% in assay [6] (setting [7]); 35% in assay [6] (setting [8]); 84.2% (active) in assay [6] (at 50.0 µM).
